Screening data (PubChem)
CatB mixtures = inhibitors of human cathepsin B in compound mixtures; AID 488; Purified cathepsin B, AMC dipeptide fluorescence; P07858; 62,000 compounds, 0.06% hits; inhibition, %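 (ten-compound pools at 5 µM per compound and 50 µM total)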; in the data active means inhibition above about 22%, passing the limit was not always enough; inconclusive means no clear call, values can overlap the other calls;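 further: 0% = enzyme without compound and 100% = no enzyme blank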
WNV protease inh = WNV NS2B-NS3 proteinase inhibition | P06935 | WNV NS2B-NS3 protease, fluorogenic substrate Ex360/Em465; active compounds read low | z-score (concentration not given with the values) | 65,000 compounds, 0.18% hits | AID 577; in the data active means z-score below about -3
Target sequence (P06935 1371-1501 limits assumed): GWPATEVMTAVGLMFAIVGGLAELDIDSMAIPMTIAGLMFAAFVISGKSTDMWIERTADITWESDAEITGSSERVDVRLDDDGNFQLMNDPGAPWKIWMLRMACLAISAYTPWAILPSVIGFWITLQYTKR
Target sequence (P06935 1502-1679 limits assumed): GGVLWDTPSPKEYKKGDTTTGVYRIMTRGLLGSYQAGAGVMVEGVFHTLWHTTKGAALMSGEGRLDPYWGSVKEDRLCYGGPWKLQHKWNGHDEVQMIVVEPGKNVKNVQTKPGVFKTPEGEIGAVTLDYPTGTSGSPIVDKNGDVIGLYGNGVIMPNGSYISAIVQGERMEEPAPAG
CatB inh = human cathepsin B inhibition; P07858; purified cathepsin B, fluorogenic substrate, fluorescence; inhibition, %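 (tested at 10 µM)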; 63,000 compounds, 0.1% hits; AID 453; in the data active means inhibition above about 21%;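 further: 0% = enzyme with no compound and 100% = no enzyme blank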
CatS inh = human cathepsin S inhibition; P25774; recombinant cathepsin S, AMC dipeptide fluorescence, pooled mixtures; inhibition, %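 (tested at 5 µM per compound within 10-compound mixtures)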; 62,000 compounds, 0.06% hits; in the data active means inhibition above about 32%, passing the limit was not always enough; inconclusive means no clear call, values can overlap the other calls;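 further: 0% = enzyme without compound and 100% = blank without enzyme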
Target sequence (P25774 115-331 limits assumed): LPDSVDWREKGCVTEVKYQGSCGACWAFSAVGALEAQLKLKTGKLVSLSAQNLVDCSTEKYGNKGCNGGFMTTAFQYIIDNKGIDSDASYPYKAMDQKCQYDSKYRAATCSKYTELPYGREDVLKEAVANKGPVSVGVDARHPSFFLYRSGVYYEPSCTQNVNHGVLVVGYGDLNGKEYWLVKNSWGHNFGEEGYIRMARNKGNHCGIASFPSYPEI
CatL inh = blocks human cathepsin L protease activity; P07711; 58,000 compounds, 0.17% hits; purified cathepsin L, fluorogenic substrate, fluorescence; inhibition, %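 (tested at 10 µM)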; in the data active means inhibition above about 45%;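 further: 0% = enzyme with no compound and 100% = no enzyme blank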
* = called active by the depositor. Compounds with a hit are over-represented: about 0.42% of the library has one in this group of screens.

Results for CC(C)C1O/C(=N/C(=O)Nc2ccc(Cl)c(Cl)c2)NC1=O (centres undefined) ?
CatB mixtures: 2; WNV protease inh: 0.51; CatB inh: -1; CatS inh: -1; CatL inh: 6

What do the screens show for `CC(=O)Nc1nc2n(n1)C(c1ccc(F)cc1)C=C(c1ccccc1)N2` (centres undefined)?
CatB mixtures: -2; WNV protease inh: 1.3; CatB inh: -2; CatS inh: 6; CatL inh: 49*

Results for Cn1c(C(=O)NCCCN2CCCC2=O)cc2c(=O)n(C)c3ccccc3c21 ?
CatB mixtures: 4; WNV protease inh: -0.05; CatB inh: 0; CatS inh: 1; CatL inh: 1

How did CNc1nc2sc3c(c2c(=O)n1C)CC(C)(C)SC3 do in these assays?
CatB mixtures: -1; WNV protease inh: -7*; CatB inh: 3; CatS inh: 9; CatL inh: -20

What do the screens show for `O=C1c2ccccc2C(O)(Cc2ccccc2)N1C1CCCCC1` (centres undefined)?
CatB mixtures: 3; WNV protease inh: -0.37; CatB inh: 9; CatS inh: -1; CatL inh: 104*

What do the screens show for `O=C(Nc1ccccc1-c1ccccc1)c1cnccn1`?
CatB mixtures: 5; WNV protease inh: -0.42; CatB inh: 7; CatS inh: 13; CatL inh: 0

How did CCSc1nnc(NC(=O)NCC(F)(F)F)s1 do in these assays?
WNV protease inh: -7.8*; CatB inh: 5; CatL inh: -16

What do the screens show for `Nc1nonc1-c1nc2ccccc2n1CC(=O)N1CCCCC1`?
CatB mixtures: 86*; WNV protease inh: 0.43; CatB inh: 81*; CatS inh: 40; CatL inh: 66*

How did CN(C)c1nc2sc3c(c2c(=O)n1C)CC(C)(C)OC3 do in these assays?
WNV protease inh: -0.53; CatB inh: 1; CatL inh: -5

How did CN(CCNC(=O)c1cc2c(=O)n(C)c3ccccc3c2n1C)Cc1ccccc1 do in these assays?
CatB mixtures: 1; WNV protease inh: -0.65; CatB inh: 4; CatS inh: 72*

How did CCc1nc2c(sc3nc(N4CCOCC4)c4c(c32)CC(C)(C)OC4)c(=O)o1 do in these assays?
WNV protease inh: -0.67; CatB inh: -2; CatL inh: -4

What do the screens show for `COc1ccccc1N=Cc1nc(-c2ccccc2)oc1OC(C)=O`?
CatB mixtures: 33*; WNV protease inh: -0.07; CatB inh: 41*; CatS inh: 15; CatL inh: 16

Results for Cc1ccc(CN(C(=O)Cn2nnc3ccccc32)C(C(=O)NCc2ccco2)c2cccs2)cc1 (centres undefined) ?
CatB mixtures: 23*; WNV protease inh: 0.56; CatB inh: 4; CatS inh: 12; CatL inh: 6

How did CCN(CC)CCNc1nc2c(c(=O)[nH]c(=O)n2C)n1CC(O)COc1ccc(Cl)cc1Cl (centres undefined) do in these assays?
CatB mixtures: 2; WNV protease inh: -0.98; CatB inh: 1; CatS inh: -2; CatL inh: 19

How did COc1cc(NS(=O)(=O)c2ccc(Br)s2)cc(OC)c1 do in these assays?
CatB mixtures: 3; WNV protease inh: -0.01; CatB inh: 4; CatS inh: 8; CatL inh: -1

What do the screens show for `O=C(CCN1C(=O)c2ccccc2C1=O)OCN1C(=O)c2ccccc2C1=O`?
CatB mixtures: -1; WNV protease inh: -0.28; CatB inh: -3; CatS inh: 5; CatL inh: -5

How did Cc1ccc(N(CC(=O)NC2CCC(C)CC2)S(=O)(=O)c2cccnc2)cc1 (centres undefined) do in these assays?
CatB mixtures: 34; WNV protease inh: 2.1; CatB inh: 7; CatS inh: 4; CatL inh: 72*

Results for Nc1nonc1C(=O)NCCNCc1ccccc1OCc1ccccc1F ?
CatB mixtures: 25; WNV protease inh: -0.09; CatB inh: 23*; CatS inh: 10; CatL inh: 16

What do the screens show for `C=CC[N+](C)(C)CCCNC(=O)/C=N/O`?
CatB mixtures: 3; WNV protease inh: -0.86; CatB inh: 2; CatS inh: -4; CatL inh: -4

How did O=C(CSc1nc2ccccc2[nH]1)NCCN1CCCCC1 do in these assays?
CatB mixtures: 1; WNV protease inh: -1.8; CatB inh: 1; CatS inh: -1; CatL inh: 52*

Results for CCOC(=O)N1CCN(c2c(N3CCN(c4ccccn4)CC3)c(=O)c2=O)CC1 ?
CatB mixtures: 4; WNV protease inh: -0.09; CatB inh: 3; CatS inh: 4; CatL inh: 86*

What do the screens show for `COc1ccc(C2C(C(=O)NCc3ccccn3)c3cc(OC)c(OC)cc3C(=O)N2C)cc1` (centres undefined)?
CatB mixtures: -3; WNV protease inh: -0.42; CatB inh: 5; CatS inh: -10; CatL inh: 59*

Results for COC(=O)c1ccc(CC(=O)c2c(C)cc(O)cc2O)o1 ?
CatB mixtures: 1; WNV protease inh: -1.3; CatB inh: -1; CatS inh: 7; CatL inh: 10

How did Cn1c(C(=O)N2CCN(Cc3ccccc3)CC2)cc2c(=O)n(C)c3ccccc3c21 do in these assays?
CatB mixtures: 1; WNV protease inh: -0.07; CatB inh: -1; CatS inh: 51*; CatL inh: 18

How did Cc1ccc(OCC(=O)Nc2ccc(N3CCCC3)cc2)cc1C do in these assays?
CatB mixtures: 4; WNV protease inh: -0.81; CatB inh: 3; CatS inh: -5; CatL inh: 61*

What do the screens show for `CCc1nc(N)c(C#N)c(-c2cccn2C)c1C`?
WNV protease inh: -6.8*

Results for COc1ccc(CCNC(=O)c2c(O)c3cccc4c3n(c2=O)CC4)cc1 ?
CatB mixtures: -5; WNV protease inh: -4.7*; CatB inh: 0; CatS inh: 4; CatL inh: 1

Results for Cc1ccc2nc(C(O)C(O)c3nc4ccc(C)cc4[nH]3)[nH]c2c1 (centres undefined) ?
CatB mixtures: 3; WNV protease inh: 0.31; CatB inh: 0; CatS inh: -11; CatL inh: 62*

How did CCc1nc(SCC(=O)Nc2cccc(C(F)(F)F)c2)c2c(=O)n(C)c(=O)n(C)c2n1 do in these assays?
CatB mixtures: 2; WNV protease inh: 1.7; CatB inh: 1; CatS inh: -7

Results for COc1ccc(-c2ccc(-c3nnn(CC(C)=O)n3)cc2)cc1 ?
CatB mixtures: -7; WNV protease inh: 0.32; CatB inh: 1; CatS inh: 8; CatL inh: 7

How did O=C(CCS(=O)(=O)Cc1ccccc1)Nc1nc2c(s1)CCCC2 do in these assays?
CatB mixtures: 5; WNV protease inh: -0.82; CatB inh: 6; CatS inh: 5
